Results from the supplement of paper PMC10849652.
About 7,900 targets were measured; listed, in parts, are those with a hit and a random draw of the rest. About 0.6% of all pairs of compound and target were hits.

compound: COc1cccc2cc(-c3nc([C@H]4CC[C@H](C(=O)O)CC4)n4ncnc(N)c34)[nH]c12; test: log2 fold change, soluble protein after heating vs DMSO (PISA); higher = thermal stabilisation; K562 cells, 10 uM, 30 min; active = over 0.2 and 3.5 SD of the protein, either way, in both replicates (recomputed)
In short: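 K562 cells at 2×10^6 cells/mL were given 10 μM compound for 30 min. Aliquots then went through 3 min of heating across 48°C-58°C, were pooled, and were extracted in PBS with 0.5% NP-40 at 4°C, and the supernatant after 21,000xg for 90 min was quantified by TMTpro 16plex LC-MS/MS with channel sums equalised. Thermal stability relative to control samples, from duplicates, is given as log2 fold change.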

UniProt P60520, sequence (P60520 whole entry, looked up): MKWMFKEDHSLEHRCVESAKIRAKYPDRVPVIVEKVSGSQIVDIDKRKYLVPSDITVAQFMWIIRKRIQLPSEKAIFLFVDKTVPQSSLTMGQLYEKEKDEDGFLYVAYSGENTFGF
UniProt P46976, sequence (P46976 whole entry, looked up): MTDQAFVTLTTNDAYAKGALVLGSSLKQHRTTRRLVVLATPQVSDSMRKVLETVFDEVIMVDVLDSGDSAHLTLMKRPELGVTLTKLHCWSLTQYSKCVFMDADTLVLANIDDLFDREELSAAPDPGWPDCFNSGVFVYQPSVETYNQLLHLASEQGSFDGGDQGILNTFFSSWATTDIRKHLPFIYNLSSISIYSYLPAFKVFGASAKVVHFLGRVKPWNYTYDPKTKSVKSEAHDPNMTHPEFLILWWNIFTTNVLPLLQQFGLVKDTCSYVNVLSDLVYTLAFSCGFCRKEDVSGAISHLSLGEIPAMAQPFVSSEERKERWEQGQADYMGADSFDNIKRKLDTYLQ
UniProt Q9BTY2, sequence (Q9BTY2 whole entry, looked up): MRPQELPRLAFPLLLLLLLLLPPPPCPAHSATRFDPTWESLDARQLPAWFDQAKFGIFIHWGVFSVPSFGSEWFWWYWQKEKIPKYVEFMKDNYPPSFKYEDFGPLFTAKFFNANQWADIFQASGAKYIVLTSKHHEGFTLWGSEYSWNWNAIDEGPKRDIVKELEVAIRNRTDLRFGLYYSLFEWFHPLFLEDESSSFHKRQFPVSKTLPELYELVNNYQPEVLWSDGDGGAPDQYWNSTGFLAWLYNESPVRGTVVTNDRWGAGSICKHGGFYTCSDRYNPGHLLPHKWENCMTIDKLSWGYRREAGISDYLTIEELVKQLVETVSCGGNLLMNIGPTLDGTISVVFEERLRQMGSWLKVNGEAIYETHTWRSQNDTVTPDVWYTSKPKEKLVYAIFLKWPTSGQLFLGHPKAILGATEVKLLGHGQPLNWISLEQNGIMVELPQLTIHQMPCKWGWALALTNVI
UniProt P02008, sequence (P02008 whole entry, looked up): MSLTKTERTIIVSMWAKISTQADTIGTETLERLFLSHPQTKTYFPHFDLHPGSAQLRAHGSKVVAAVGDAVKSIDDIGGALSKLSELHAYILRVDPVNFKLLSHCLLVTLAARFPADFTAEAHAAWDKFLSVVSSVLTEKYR
UniProt Q9Y680, sequence (Q9Y680 whole entry, looked up): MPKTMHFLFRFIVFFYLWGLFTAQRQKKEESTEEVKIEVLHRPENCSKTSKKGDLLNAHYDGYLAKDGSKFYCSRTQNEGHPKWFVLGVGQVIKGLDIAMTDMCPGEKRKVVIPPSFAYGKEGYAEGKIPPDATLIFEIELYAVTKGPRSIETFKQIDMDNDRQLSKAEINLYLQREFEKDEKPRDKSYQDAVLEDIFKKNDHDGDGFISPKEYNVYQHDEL
UniProt P0C0S5, sequence (P0C0S5 whole entry, looked up): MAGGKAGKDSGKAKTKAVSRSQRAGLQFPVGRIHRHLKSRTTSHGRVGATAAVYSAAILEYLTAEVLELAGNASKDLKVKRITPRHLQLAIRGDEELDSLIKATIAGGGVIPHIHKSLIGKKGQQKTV
UniProt Q96HJ9, sequence (Q96HJ9 whole entry, looked up): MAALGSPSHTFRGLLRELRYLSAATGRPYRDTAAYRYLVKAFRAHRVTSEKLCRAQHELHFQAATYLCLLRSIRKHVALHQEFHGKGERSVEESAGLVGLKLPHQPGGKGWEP
UniProt Q86YM7, sequence (Q86YM7 whole entry, looked up): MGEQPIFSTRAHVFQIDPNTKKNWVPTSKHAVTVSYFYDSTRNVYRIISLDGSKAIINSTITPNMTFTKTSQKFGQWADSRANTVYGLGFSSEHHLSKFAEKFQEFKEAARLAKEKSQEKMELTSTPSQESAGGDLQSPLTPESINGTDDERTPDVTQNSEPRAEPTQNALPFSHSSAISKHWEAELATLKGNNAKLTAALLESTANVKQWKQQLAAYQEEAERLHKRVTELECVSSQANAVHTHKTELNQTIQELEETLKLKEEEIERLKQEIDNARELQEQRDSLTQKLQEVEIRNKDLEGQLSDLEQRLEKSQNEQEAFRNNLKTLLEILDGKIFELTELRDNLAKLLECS
UniProt Q53GQ0, sequence (Q53GQ0 whole entry, looked up): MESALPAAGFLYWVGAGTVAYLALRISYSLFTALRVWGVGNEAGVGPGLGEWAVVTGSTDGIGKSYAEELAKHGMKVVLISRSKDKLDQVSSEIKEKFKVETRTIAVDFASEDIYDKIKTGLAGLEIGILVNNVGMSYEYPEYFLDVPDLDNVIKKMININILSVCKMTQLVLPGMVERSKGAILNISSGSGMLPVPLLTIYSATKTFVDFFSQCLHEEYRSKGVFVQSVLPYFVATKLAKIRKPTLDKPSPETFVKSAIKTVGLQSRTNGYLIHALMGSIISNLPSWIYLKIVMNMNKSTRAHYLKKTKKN
UniProt P08236, sequence (P08236 whole entry, looked up): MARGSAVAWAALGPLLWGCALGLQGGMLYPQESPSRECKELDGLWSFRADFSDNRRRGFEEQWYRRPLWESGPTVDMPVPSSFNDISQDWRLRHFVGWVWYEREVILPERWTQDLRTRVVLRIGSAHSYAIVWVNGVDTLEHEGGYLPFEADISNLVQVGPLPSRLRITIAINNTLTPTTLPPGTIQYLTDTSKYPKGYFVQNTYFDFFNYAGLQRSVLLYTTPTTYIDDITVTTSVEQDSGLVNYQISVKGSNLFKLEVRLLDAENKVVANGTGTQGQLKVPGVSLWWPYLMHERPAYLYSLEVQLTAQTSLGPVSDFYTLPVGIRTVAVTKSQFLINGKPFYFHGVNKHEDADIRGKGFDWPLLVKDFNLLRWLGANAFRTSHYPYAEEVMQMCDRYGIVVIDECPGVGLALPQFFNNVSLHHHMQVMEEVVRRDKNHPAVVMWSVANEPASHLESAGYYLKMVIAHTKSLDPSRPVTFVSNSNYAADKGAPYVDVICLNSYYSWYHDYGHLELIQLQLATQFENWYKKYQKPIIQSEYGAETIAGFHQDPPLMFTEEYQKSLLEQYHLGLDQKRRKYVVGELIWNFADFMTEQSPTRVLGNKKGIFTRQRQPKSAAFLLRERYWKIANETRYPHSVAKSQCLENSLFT
UniProt P54803, sequence (P54803 whole entry, looked up): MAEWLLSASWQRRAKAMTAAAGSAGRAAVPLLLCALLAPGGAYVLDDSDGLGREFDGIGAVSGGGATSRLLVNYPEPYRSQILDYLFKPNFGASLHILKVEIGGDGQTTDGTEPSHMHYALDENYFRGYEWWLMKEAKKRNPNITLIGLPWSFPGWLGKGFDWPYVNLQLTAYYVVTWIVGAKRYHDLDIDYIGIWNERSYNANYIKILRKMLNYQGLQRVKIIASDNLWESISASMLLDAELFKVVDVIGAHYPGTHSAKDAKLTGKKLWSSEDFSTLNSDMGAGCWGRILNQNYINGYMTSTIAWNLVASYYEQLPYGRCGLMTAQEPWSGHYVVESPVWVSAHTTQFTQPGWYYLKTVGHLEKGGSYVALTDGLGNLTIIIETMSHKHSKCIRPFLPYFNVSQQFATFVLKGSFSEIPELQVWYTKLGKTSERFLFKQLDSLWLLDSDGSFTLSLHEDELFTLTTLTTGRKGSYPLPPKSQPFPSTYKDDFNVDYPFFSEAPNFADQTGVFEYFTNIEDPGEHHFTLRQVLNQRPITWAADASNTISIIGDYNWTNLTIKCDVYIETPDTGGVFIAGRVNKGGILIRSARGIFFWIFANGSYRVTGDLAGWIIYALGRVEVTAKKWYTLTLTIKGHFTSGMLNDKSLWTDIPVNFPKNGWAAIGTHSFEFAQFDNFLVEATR
UniProt O14929, sequence (O14929 whole entry, looked up): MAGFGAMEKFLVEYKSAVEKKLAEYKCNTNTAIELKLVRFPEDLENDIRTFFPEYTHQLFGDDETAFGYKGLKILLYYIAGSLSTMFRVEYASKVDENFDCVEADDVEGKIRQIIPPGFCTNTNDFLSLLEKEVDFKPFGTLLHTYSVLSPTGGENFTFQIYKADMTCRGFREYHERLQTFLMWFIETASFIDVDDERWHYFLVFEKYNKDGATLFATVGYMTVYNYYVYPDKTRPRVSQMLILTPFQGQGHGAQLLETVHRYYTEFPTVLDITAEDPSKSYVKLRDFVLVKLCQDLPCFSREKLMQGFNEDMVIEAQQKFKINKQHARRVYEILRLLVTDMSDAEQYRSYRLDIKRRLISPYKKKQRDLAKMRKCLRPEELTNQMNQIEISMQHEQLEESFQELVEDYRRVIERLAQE
UniProt O14893, sequence (O14893 whole entry, looked up): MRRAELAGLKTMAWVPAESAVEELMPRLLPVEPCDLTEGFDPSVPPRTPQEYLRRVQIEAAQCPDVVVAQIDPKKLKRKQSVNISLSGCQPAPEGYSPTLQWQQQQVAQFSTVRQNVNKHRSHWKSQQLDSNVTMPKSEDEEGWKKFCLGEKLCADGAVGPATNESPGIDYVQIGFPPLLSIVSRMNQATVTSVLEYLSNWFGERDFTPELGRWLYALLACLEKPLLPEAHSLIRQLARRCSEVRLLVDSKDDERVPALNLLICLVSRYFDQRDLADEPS
UniProt P69905, sequence (P69905 whole entry, looked up): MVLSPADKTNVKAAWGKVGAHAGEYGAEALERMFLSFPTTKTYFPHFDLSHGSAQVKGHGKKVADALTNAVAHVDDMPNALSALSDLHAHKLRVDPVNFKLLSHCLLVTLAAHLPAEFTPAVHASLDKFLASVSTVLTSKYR
UniProt P31943, sequence (P31943 whole entry, looked up): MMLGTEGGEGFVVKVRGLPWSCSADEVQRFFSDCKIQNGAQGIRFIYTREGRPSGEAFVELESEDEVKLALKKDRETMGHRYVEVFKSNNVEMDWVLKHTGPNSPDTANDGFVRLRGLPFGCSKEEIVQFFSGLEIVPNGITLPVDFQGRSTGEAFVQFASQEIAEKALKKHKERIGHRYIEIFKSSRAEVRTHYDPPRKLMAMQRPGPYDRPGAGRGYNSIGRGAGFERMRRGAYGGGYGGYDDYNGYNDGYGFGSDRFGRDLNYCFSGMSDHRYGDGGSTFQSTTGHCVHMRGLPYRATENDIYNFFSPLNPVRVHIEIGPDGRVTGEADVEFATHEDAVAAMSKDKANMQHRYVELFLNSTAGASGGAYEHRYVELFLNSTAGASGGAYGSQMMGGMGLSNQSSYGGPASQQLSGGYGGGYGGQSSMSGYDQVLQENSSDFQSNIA

log2 fold change, inactive:
HECTD1 (UniProt Q9ULT8) -0.132
FMC1 (UniProt Q96HJ9) 0.023
GABARAPL2 (UniProt P60520) 0
HOMER1 (UniProt Q86YM7) -0.042
H2AZ1 (UniProt P0C0S5) -0.161
GOLGB1 isoform 2 (UniProt Q14789) -0.051
GLCCI1 (UniProt Q86VQ1) 0.083
GUSB (UniProt P08236) -0.027
H2AFX (UniProt P16104) -0.361
HSPA8 (UniProt E9PK54) -0.002
HBA1 (UniProt P69905) 0.079
FKBP7 (UniProt Q9Y680) 0.003
GYG1 (UniProt P46976) -0.195
HNRNPH1 (UniProt P31943) 0.068
HBZ (UniProt P02008) 0.093
GALC (UniProt P54803) 0.066
FUCA2 (UniProt Q9BTY2) 0.045
GEMIN2 (UniProt O14893) -0.029
FANCD2 isoform 1 (UniProt Q9BXW9) 0.031
GNAS (UniProt Q5JWF2) -0.077
HSD17B12 (UniProt Q53GQ0) 0.045
HAT1 (UniProt O14929) -0.014
GLS (UniProt O94925) -0.009
